“And” between values parts separate entries of the source, which are not always exact repeats. Identical values can stand only once. Results filed as inconclusive are left out. Where a call stands in place of a potency, no number is given. The source made the active and inactive calls. Unless noted, the call rests on the fitted dose curve; in most records, active means well fitted curve in the direction sought with a large enough effect; inconclusive means small, poorly fitted or top-dose-only effect, or another doubt; inactive means no such curve, though single readings can be large; an effect the other way counts as inactive or inconclusive.
Tests used:
[1] = molecular target: Cytochrome P450 2C9 (Homo sapiens) (UniProt P11712); test: Cytochrome P450 family 2 subfamily C member 9 (CYP2C9) small molecule antagonists: luciferase biochemical (cell-free) qHTS assay (AID 1645842; active means well fitted curve in the direction sought with a large enough effect in the repeat runs; an effect the other way counts as inactive or inconclusive; further: nearly all actives have a fitted effect of over 55% in size; further: potency means the concentration at half of the fitted maximal effect)
Outline: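 Luminescence, after 20 min with luciferin detection reagent, reflected CYP2C9 turnover during a 1 h NADPH-driven reaction at 37C. Enzyme-substrate mix contained 0.4% bovine serum albumin and was preincubated with compound 10 min at room temperature.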

[2] = Primary qHTS for inhibitors of nuclear receptor binding SET domain protein 2 (NSD2) in an isogenic RCH-ACV NSD2 p.E1099K mutant (9B) (AID 1645876); further: nearly all actives have a fitted effect of over 70% in size; further: potency means the concentration at half of the fitted maximal effect
[3] = Primary qHTS for inhibitors of nuclear receptor binding SET domain protein 2 (NSD2) in an RCH-ACV wild type WT cells (2C) (AID 1645877); further: nearly all actives have a fitted effect of over 70% in size; further: potency means the concentration at half of the fitted maximal effect
[4] = molecular target: Papain (Carica papaya) (UniProt P00784); test: Primary qHTS assay for inhibitors of the protease papain (AID 1645873);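 further: papain turnover of Z-FR-AMC read as the AMC fluorescence gain over 10 min; series mostly up to about 50 µM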
[5] = molecular target: Rap guanine nucleotide exchange factor 3 (Homo sapiens) (UniProt O95398); test: Confirmatory qHTS for antagonist of cAMP-regulated guanine nucleotide exchange factor 3 (EPAC1) (AID 1645880); further: nearly all actives have a fitted effect of over 55% in size
Outline: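 Nucleotide exchange uses 100 nM EPAC1, 250 nM RAP1B-BODIPY-GDP and 50 uM GDP, with compounds in a concentration-titration series. After 5 min at room temperature, fluorescence (480 nm ex/540 nm em) is read every 5 min for 30 min. Data are normalized to control ATA and DMSO.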

[6] = molecular target: Rap guanine nucleotide exchange factor 3 (Homo sapiens) (UniProt O95398); test: Confirmatory qHTS for agonist of cAMP-regulated guanine nucleotide exchange factor 3 (EPAC1) (AID 1645881);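 further: EPAC1 catalysed release of BODIPY-GDP from Rap1B seen as fluorescence loss; nearly all actives have a fitted effect of over 75% in size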
[7] = molecular target: Rap guanine nucleotide exchange factor 4 (Homo sapiens) (UniProt Q8WZA2); test: Confirmatory qHTS for agonist of cAMP-regulated guanine nucleotide exchange factor 4 (EPAC2) (AID 1645884);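 further: nucleotide exchange releases bodipy-GDP from Rap1 and this lowers its fluorescence; nearly all actives have a fitted effect of over 65% in size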
[8] = molecular target: Rap guanine nucleotide exchange factor 4 (Homo sapiens) (UniProt Q8WZA2); test: Confirmatory qHTS for antagonist of cAMP-regulated guanine nucleotide exchange factor 4 (EPAC2) (AID 1645885); further: nearly all actives have a fitted effect of over 25% in size
[9] = molecular target: Catechol O-methyltransferase (Homo sapiens) (UniProt P21964); test: Confirmatory Screen for Target Class Profiling of Small Molecule Inhibitors of Methyltransferases (AID 1745852); details: MTase-Glo luminescence, SAH detection, recombinant enzyme; measured here: COMT max response; stronger effect = lower value
[10] = molecular target: N-terminal Xaa-Pro-Lys N-methyltransferase 1 (Homo sapiens) (UniProt Q9BV86); test: Confirmatory qHTS for Inhibitors of N-terminal methyltransferase 1 (NTMT1): MTaseGlo Assay (AID 1645874);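 further: luminescence from SAH made as NTMT1 methylates SPKRIA peptide using SAM; series mostly up to about 100 µM; nearly all actives have a fitted effect of over 65% in size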
Outline: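 Preincubation of NTMT1 (125 nM) plus SAM (100 uM) with test compounds lasted 15 min; methylation of 1 uM SPKRIA then proceeded 30 min in the dark at room temperature. Luciferase signal reported SAH produced.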

Cytochrome P450 2C9 (Homo sapiens), sequence (P11712 whole entry, looked up): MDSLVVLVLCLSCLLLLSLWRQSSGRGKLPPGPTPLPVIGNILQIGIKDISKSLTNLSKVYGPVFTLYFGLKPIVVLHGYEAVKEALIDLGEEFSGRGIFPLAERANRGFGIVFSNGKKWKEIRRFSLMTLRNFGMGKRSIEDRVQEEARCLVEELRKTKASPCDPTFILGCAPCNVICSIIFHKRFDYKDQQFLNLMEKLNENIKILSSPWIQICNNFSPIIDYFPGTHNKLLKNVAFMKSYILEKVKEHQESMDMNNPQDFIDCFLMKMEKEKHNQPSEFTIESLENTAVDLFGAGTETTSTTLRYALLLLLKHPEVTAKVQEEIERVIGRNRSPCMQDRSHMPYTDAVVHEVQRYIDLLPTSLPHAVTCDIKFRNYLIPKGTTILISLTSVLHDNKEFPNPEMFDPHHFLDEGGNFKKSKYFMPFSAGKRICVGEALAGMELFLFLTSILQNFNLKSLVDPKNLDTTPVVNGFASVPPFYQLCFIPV
Catechol O-methyltransferase (Homo sapiens), sequence (P21964 whole entry, looked up): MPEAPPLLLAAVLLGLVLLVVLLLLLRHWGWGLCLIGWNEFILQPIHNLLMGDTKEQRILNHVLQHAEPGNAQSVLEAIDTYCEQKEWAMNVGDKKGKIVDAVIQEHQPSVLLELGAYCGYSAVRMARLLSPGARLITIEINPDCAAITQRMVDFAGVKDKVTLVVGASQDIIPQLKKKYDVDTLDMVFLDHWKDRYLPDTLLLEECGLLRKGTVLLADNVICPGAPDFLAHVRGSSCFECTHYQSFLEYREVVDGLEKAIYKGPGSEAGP
Papain (Carica papaya), sequence (P00784 whole entry, looked up): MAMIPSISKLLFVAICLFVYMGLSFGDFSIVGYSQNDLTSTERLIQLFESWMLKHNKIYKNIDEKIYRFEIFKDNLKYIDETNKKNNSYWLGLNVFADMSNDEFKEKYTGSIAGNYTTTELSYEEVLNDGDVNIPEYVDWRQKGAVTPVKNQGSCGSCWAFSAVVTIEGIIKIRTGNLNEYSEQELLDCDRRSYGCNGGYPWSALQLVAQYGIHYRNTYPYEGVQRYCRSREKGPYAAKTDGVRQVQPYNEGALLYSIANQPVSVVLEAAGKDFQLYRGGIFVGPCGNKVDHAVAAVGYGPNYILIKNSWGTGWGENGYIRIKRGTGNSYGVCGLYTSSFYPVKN
Rap guanine nucleotide exchange factor 3 (Homo sapiens), sequence (O95398 whole entry, looked up): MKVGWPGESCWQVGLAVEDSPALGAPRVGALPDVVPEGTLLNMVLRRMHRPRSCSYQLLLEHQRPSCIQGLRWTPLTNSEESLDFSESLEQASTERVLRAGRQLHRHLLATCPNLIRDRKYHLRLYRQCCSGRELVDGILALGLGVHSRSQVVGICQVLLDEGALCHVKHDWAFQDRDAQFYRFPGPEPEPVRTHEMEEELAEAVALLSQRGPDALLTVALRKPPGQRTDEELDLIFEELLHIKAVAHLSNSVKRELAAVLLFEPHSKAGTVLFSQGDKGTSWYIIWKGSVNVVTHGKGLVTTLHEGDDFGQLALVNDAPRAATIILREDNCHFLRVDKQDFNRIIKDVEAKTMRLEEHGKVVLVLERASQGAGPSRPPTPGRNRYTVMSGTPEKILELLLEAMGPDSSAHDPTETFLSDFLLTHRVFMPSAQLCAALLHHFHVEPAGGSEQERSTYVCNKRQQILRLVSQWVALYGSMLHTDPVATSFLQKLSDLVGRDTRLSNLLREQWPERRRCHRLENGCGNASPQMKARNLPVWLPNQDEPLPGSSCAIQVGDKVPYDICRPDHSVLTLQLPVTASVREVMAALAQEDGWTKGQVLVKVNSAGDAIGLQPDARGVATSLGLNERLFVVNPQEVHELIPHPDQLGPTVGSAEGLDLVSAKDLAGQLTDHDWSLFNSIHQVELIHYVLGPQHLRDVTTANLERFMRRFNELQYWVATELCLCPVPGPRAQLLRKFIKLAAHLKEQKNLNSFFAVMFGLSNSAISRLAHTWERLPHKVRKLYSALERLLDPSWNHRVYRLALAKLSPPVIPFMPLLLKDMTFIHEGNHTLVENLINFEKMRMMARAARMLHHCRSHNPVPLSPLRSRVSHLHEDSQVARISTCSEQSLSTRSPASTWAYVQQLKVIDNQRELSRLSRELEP
Rap guanine nucleotide exchange factor 4 (Homo sapiens), sequence (Q8WZA2 whole entry, looked up): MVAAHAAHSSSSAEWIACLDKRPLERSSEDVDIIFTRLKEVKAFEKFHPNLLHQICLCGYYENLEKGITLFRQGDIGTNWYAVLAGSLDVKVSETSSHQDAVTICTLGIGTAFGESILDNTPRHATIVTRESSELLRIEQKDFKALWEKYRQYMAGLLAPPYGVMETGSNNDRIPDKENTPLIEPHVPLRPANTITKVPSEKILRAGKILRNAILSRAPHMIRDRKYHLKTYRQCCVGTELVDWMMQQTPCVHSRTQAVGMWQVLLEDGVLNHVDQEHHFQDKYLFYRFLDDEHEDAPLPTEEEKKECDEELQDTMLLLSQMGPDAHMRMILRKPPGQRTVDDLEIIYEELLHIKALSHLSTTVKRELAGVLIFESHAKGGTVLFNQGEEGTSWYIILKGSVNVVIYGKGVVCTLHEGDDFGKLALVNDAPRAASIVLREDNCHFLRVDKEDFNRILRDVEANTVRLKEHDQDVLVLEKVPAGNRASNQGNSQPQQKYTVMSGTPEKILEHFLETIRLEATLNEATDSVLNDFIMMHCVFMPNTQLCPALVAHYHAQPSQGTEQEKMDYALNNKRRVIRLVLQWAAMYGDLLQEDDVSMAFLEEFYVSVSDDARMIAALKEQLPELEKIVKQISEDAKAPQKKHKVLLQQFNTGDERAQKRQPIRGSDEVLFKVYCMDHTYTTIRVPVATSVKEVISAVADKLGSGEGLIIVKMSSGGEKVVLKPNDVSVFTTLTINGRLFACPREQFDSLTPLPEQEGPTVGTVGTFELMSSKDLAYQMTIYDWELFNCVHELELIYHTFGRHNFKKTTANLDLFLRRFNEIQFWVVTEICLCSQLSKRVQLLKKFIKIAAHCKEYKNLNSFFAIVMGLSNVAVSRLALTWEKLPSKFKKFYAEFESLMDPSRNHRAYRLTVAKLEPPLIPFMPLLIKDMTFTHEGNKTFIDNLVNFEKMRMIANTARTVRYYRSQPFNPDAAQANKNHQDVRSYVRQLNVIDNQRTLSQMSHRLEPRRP
N-terminal Xaa-Pro-Lys N-methyltransferase 1 (Homo sapiens), sequence (Q9BV86 whole entry, looked up): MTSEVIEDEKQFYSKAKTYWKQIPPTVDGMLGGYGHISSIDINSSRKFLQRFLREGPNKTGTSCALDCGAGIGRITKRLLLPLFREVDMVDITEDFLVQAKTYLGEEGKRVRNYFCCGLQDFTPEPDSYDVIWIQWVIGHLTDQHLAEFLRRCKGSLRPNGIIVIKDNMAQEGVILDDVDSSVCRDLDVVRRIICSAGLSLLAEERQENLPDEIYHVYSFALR

Question: Which Potency [1] does the source give for `CCCCCNC(=O)N1CCC(CN(Cc2ccc(Cl)cc2)Cc2ccc([N+](=O)[O-])s2)C1` (configuration not stated) here?
Answer: 2.68 µM (active)

Question: What about the Potency [2] of the same molecule?
Answer: inactive

Question: What about the Potency [3] of the same molecule?
Answer: inactive

Question: Which outcome [4] does the source give for `CCCNC(=O)NS(=O)(=O)c1ccc(Cl)cc1` here?
Answer: inactive

Question: And the Potency [2]?
Answer: inactive

Question: And the Potency [3]?
Answer: inactive

Question: Which results are given for `CC1(C)CCC2=C(O1)c1ccccc1C(=O)C2=O`?
Answer: outcome [4]: inactive; Potency [2]: 13.2 µM (active); outcome [5]: inactive; outcome [6]: inactive; outcome [7]: inactive; outcome [8]: inactive; activity [9]: -19.8%

Question: Which outcome [4] does the source give for `CC(C)NCC(O)COc1cccc2[nH]ccc12` (configuration not stated) here?
Answer: inactive

Question: And the Potency [2]?
Answer: inactive

Question: With `Cc1ccc(C(=O)Nc2cccc(C(F)(F)F)c2)cc1Nc1nc(-c2cccnc2)nc2c1cnn2C` as the molecule, how does the Potency [2] read?
Answer: inactive

Question: With `CC(=O)Oc1cc2c(s1)CCN(C(C(=O)C1CC1)c1ccccc1F)C2` (configuration not stated) as the molecule, how does the Potency [1] read?
Answer: 4.36 µM (active) and 4.25 µM (active)

Question: What about the Potency [2] of the same molecule?
Answer: inactive

Question: What about the Potency [3] of the same molecule?
Answer: inactive

Question: What does the source list for `CC/C(=C(\c1ccccc1)c1ccc(OCCN(C)C)cc1)c1ccccc1`?
Answer: outcome [4]: inactive; Potency [2]: inactive; Potency [3]: 17.1 µM (active)

Question: For `CC(C)(C)c1ccc(C(O)CCCN2CCC(C(O)(c3ccccc3)c3ccccc3)CC2)cc1` (configuration not stated), which outcome [4] is on record?
Answer: inactive

Question: For `Cc1ccn(-c2ccc(-c3ncco3)cc2)c(=O)c1-c1ccc2nc(N)ncc2c1`, which Potency [2] is on record?
Answer: 5.9 µM (active)

Question: Which results are given for `CC(=O)O[C@]1(C(C)=O)CC[C@H]2[C@@H]3C=C(Cl)C4=CC(=O)[C@@H]5C[C@@H]5[C@]4(C)[C@H]3CC[C@@]21C`?
Answer: Potency [1]: 9.77 µM (active); Potency [3]: inactive

Question: For `CCOC(=O)C1=C(N)Oc2ccc(Br)cc2C1C(C#N)C(=O)OCC` (configuration not stated), which Potency [1] is on record?
Answer: 6.01 µM (active) and 12 µM (active) and 10.7 µM (active)

Question: And the Potency [2]?
Answer: inactive

Question: What about the Potency [3] of the same molecule?
Answer: inactive

Question: For `CNC(=O)c1ccc2cc(C3(O)CCn4cncc43)ccc2c1` (configuration not stated), which Potency [2] is on record?
Answer: inactive

Question: With `CN(C[C@@H]1COCCO1)S(=O)(=O)Nc1ccc2ccc3ncc(-c4cnn(C)c4)cc3c(=O)c2c1` as the molecule, how does the Potency [1] read?
Answer: 0.477 µM (active)

Question: And the Potency [2]?
Answer: 5.15 µM (active)

Question: And the Potency [3]?
Answer: 6.49 µM (active)

Question: With `COc1cccc(-c2cc(=O)c3ccccc3o2)c1N` as the molecule, how does the outcome [4] read?
Answer: inactive

Question: And the Potency [2]?
Answer: inactive

Question: What about the Potency [3] of the same molecule?
Answer: inactive

Question: Which Potency [2] does the source give for `NC(=O)[C@@H](CCC(F)(F)F)N(Cc1ccc(-c2ncon2)cc1F)S(=O)(=O)c1ccc(Cl)cc1` here?
Answer: 23.5 µM (active)

Question: For `CCn1cc(C(=O)O)c(=O)c2ccc(C)nc21`, which outcome [4] is on record?
Answer: inactive

Question: For `O=c1c(O)c(-c2ccc(O)cc2)oc2cc(O)cc(O)c12`, which Potency [2] is on record?
Answer: 23.5 µM (active)

Question: Which results are given for `O=C1NC(=O)C(c2ccccc2)(c2ccccc2)N1`?
Answer: outcome [4]: inactive; Potency [2]: inactive; Potency [3]: inactive

Question: With `COc1cccc([C@@H](C)NCCCc2ccccc2Cl)c1` as the molecule, how does the Potency [2] read?
Answer: 18.6 µM (active)

Question: Which Potency [10] does the source give for `COc1cc(Nc2ncc(F)c(Nc3ccc4c(n3)NC(=O)C(C)(C)O4)n2)cc(OC)c1OC` here?
Answer: inactive

Question: And the Potency [2]?
Answer: 817 nM (active) and 4.61 µM (active)

Question: What about the Potency [3] of the same molecule?
Answer: 1.03 µM (active) and 5.17 µM (active)

Question: For `COc1ccc2c(Oc3ccc(NC(=O)c4c(C)n(CC(C)(C)O)n(-c5ccccc5)c4=O)cc3F)ccnc2c1`, which Potency [1] is on record?
Answer: 23.9 µM (active)

Question: And the Potency [2]?
Answer: 11.5 µM (active)

Question: What about the Potency [3] of the same molecule?
Answer: 14.5 µM (active)

Question: What about the activity [9] of the same molecule?
Answer: -4.14%

Question: Which results are given for `COc1cc2c(cc1OC)CN(CCc1ccc(NC(=O)c3cc(OC)c(OC)cc3NC(=O)c3cnc4ccccc4c3)cc1)CC2`?
Answer: Potency [1]: inactive; Potency [2]: inactive; Potency [3]: inactive

Question: Which results are given for `COC(=O)[C@@H]1[C@H]2C[C@H]3c4[nH]c5ccccc5c4CCN3C[C@@H]2CC[C@@H]1O`?
Answer: outcome [4]: inactive; Potency [2]: inactive; Potency [3]: inactive

Question: For `CC[C@]1(O)C[C@@H]2CN(CCc3c([nH]c4ccccc34)[C@@](C(=O)OC)(c3cc4c(cc3OC)N(C)[C@H]3[C@@](O)(C(=O)OC)[C@H](OC(C)=O)[C@]5(CC)C=CCN6CC[C@]43[C@@H]65)C2)C1`, which Potency [1] is on record?
Answer: inactive

Question: What about the Potency [2] of the same molecule?
Answer: 33.5 nM (active) and 84.1 nM (active) and 57.8 nM (active)

Question: What about the activity [9] of the same molecule?
Answer: 7.74%

Question: With `Clc1ccc(C(c2ccc(Cl)cc2)n2cc[n+](CC(OCc3ccc(Cl)cc3Cl)c3ccc(Cl)cc3Cl)c2)cc1` (configuration not stated) as the molecule, how does the outcome [4] read?
Answer: inactive

Question: What about the Potency [2] of the same molecule?
Answer: 5.25 µM (active)

Question: And the Potency [3]?
Answer: 5.25 µM (active)

Question: Which Potency [2] does the source give for `CCCCCCCCCCCC1=C(O)C(=O)C=C(O)C1=O` here?
Answer: inactive

Question: Which results are given for `O=C(NC1CCOCC1)c1ccc(-c2cc(-c3cn[nH]c3-c3ccccn3)ccn2)cc1`?
Answer: Potency [2]: inactive; Potency [3]: inactive

Question: With `O=C(N[C@@H](c1ccccc1)[C@@H]1CCCCN1)c1cccc(C(F)(F)F)c1Cl` as the molecule, how does the Potency [2] read?
Answer: 18.6 µM (active)

Question: And the Potency [3]?
Answer: 16.6 µM (active)

Question: With `COc1ccc(-c2cc(=O)c3c(O)cc(O)cc3o2)cc1O` as the molecule, how does the Potency [2] read?
Answer: 11.8 µM (active)

Question: And the Potency [3]?
Answer: 14.8 µM (active)

Question: For `O=C(O)c1ccccc1C(=O)Nc1ccc(-c2ccccc2)cc1`, which Potency [2] is on record?
Answer: inactive

Question: And the Potency [3]?
Answer: inactive

Question: Which Potency [2] does the source give for `O=c1cc(CN2CCOCC2)occ1OCCCCCSc1ccnc2cc(C(F)(F)F)ccc12` here?
Answer: 18.6 µM (active) and 9.16 µM (active)

Question: For `COc1ccc(-c2nc(N3CCOCC3)c3sc(CN(C)c4ncc(C(=O)NO)cn4)cc3n2)cn1`, which Potency [2] is on record?
Answer: 7.3 nM (active) and 29.5 nM (active)

Question: And the Potency [3]?
Answer: 8.2 nM (active) and 33.2 nM (active)

Question: With `O=C(Nc1c(Cl)cncc1Cl)c1ccc(OC(F)F)c(OCC2CC2)c1` as the molecule, how does the Potency [2] read?
Answer: inactive

Question: What does the source list for `CNC1CCC(N(Cc2cccc(-c3ccncc3)c2)C(=O)c2sc3c(F)ccc(F)c3c2Cl)CC1` (configuration not stated)?
Answer: Potency [2]: 8.33 µM (active) and 8.17 µM (active); Potency [3]: 7.42 µM (active) and 8.17 µM (active)

Question: For `COc1ccc2cccc(CCNC(C)=O)c2c1`, which Potency [2] is on record?
Answer: inactive

Question: And the Potency [3]?
Answer: inactive

Question: Which Potency [2] does the source give for `CN(C)Cc1cccc(N=C(c2ccccc2)c2c(O)[nH]c3cc(C(=O)N(C)C)ccc23)c1` here?
Answer: 16.6 µM (active)

Question: What about the Potency [3] of the same molecule?
Answer: 14.8 µM (active)

Question: With `CC(C)C(C)C=CC(C)C1CCC2C3=CC=C4CC(O)CCC4(C)C3CCC21C` (configuration not stated) as the molecule, how does the Potency [2] read?
Answer: inactive

Question: For `O=C(O)c1ccc(-c2c[nH]c3ncc(-c4ccccc4)cc23)cc1C1CCCC1`, which Potency [2] is on record?
Answer: inactive

Question: And the Potency [3]?
Answer: 18.6 µM (active)

Question: With `Clc1cc(Cl)cc(CNc2ncncc2-c2ccc3c(c2)OCO3)c1` as the molecule, how does the Potency [2] read?
Answer: 13.2 µM (active)

Question: Which Potency [2] does the source give for `COc1ccc(-n2c(C)c([N+](=O)[O-])c3ccc(O)cc32)cc1` here?
Answer: inactive

Question: And the Potency [3]?
Answer: inactive

Source: PubChem BioAssay (NCATS)
